This is an account of results in paper PMC5540273 (PLoS ONE, 2017).

The structures appear in SMILES notation.

Among the test systems are EIF2AK1; EPHA1; EPHA2; EPHA3; EPHA4; EPHA5; EPHA6; EPHA7; EPHA8; EPHB1; EPHB2; EPHB3; EPHB4; EPHB6; ERBB2; ERBB3; ERBB4.
Common to all, as to settings: concentration: 1 μM, replicates: in singlicate; n = 1
For a further test, the system named is T1, ERK1.
T1 construct: gene MAPK3

Another test deals with T2, ERK2.
T2 construct: gene MAPK1

Another test relates to T3, ERK3.
T3 construct: gene MAPK6
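Also: KINOMEscan kinase panel screen.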

Consider `Fc1ccc(Nc2nccc(-c3c(-c4ccc(Cl)cc4)nn4ncccc34)n2)cc1F` [GW829058], for which the “%Inh” value in the test with EIF2AK1 came out at 0%; in the test with EPHA1, 13%; in the test on EPHA2 it was 3%; in the test with EPHA3 it was 27%; in the test with EPHA4 it was 12%; in the test on EPHA5, 24%. The “%Inh” value in the test with EPHA6 came to 15%; with EPHA7, 8%; in the test on EPHA8 it was 9%; with EPHB1, 20%; with EPHB2, 17%; in the test with EPHB3 it was 15%. Moreover, the “%Inh” value amounted to 14% in the test with EPHB4; 23% in the test with EPHB6; 21% with ERBB2; 36% in the test with ERBB3; 0% with ERBB4; 6% in the test on ERK1. Further, the “%Inh” value with ERK2 is recorded as 28%; with ERK3 it was 0%.

Take `CNc1nccc(-c2c(-c3ccc(F)cc3)ncn2C2CCN(C)CC2)n1` [SB-222903]: the “%Inh” value with EIF2AK1 stood at 0%; in the test on EPHA1 it was 0%; in the test on EPHA2 it was 0%; in the test with EPHA3, 2%; in the test with EPHA4 it was 1%; with EPHA5, 0%. In addition, the “%Inh” value with EPHA6 stood at 0%; with EPHA7, 0%; with EPHA8 it was 0%; in the test on EPHB1, 9%; in the test with EPHB2, 0%; with EPHB3 it was 2%. Moreover, the “%Inh” value amounted to 0% in the test on EPHB4; 0% in the test with EPHB6; 0% with ERBB2; 0% with ERBB3; 2% in the test with ERBB4; 1% with ERK1. Further, the “%Inh” value with ERK2 and in the test on ERK3 was 0% throughout.

Take `Nc1nc(-c2ccc3c(N)n[nH]c3c2)cc(N2CCC[C@@H](C(=O)Nc3ccccc3)C2)n1.O=C(O)C(F)(F)F.O=C(O)C(F)(F)F` [GSK2288359]: the “%Inh” value in the test on EIF2AK1 was 1%; in the test with EPHA1 it was 17%; with EPHA2, 0%; in the test with EPHA3 it was 0%; in the test on EPHA4, 4%; in the test on EPHA5, 0%. The “%Inh” value in the test with EPHA6 came to 0%; in the test on EPHA7, 3%; with EPHA8, 3%; with EPHB1, 21%; in the test with EPHB2 it was 0%; with EPHB3 it was 5%. Besides, the “%Inh” value amounted to 1% with EPHB4; 29% with EPHB6; 0% in the test with ERBB2; 0% in the test with ERBB3; 2% in the test on ERBB4; 100% in the test on ERK1. Moreover, the results for the “%Inh” value with ERK2 and with ERK3 were 0% and 18%, respectively.

As to `N#Cc1ccc(Oc2ccc(Nc3ncnc4cc[nH]c34)cc2Cl)cc1`, the “%Inh” value in the test on EIF2AK1 came to 5%; in the test on EPHA1, 1%; with EPHA2, 0%; in the test on EPHA3, 0%; in the test with EPHA4, 23%; in the test with EPHA5 it was 0%. Besides, the “%Inh” value in the test with EPHA6 was 23%; in the test on EPHA7 it was 2%; with EPHA8, 1%; in the test with EPHB1 it was 5%; in the test with EPHB2, 8%; in the test on EPHB3, 21%. Also, the “%Inh” value in the test with EPHB4 was determined as 24%; in the test on EPHB6 it was 33%; with ERBB2, 79%; in the test with ERBB3 it was 9%; with ERBB4 it was 76%; in the test with ERK1, 0%. Further, the figures for the “%Inh” value in the test on ERK2 and in the test on ERK3 were 6% and 0%, respectively.

In the case of `CC(C)(C)OC(=O)NC1CCCN(c2cc(-c3ccc4c(N)n[nH]c4c3)nc(N)n2)C1` (centres unmarked) [GSK2286096], the “%Inh” value is reported as 4% with EIF2AK1; 8% in the test with EPHA1; 11% in the test on EPHA2; 0% in the test on EPHA3; 14% with EPHA4; 0% in the test with EPHA5. Moreover, the “%Inh” value came out at 9% with EPHA6; 0% in the test with EPHA7; 6% with EPHA8; 10% with EPHB1; 90.5% with EPHB2; 14% in the test with EPHB3. Further, the “%Inh” value in the test with EPHB4 is on record as 9%; with EPHB6, 0%; with ERBB2, 0%; in the test on ERBB3, 0%; in the test on ERBB4, 33%; in the test on ERK1, 0%. For the same compound, the “%Inh” value in the test on ERK2 and with ERK3 was 0% throughout.

`Cn1ccc2ncnc(Oc3ccc(NC(=O)Nc4cccnc4)c(Cl)c3)c21`: the “%Inh” value is 0% in the test with EIF2AK1; 0% in the test on EPHA1; 0% in the test on EPHA2; 4% in the test with EPHA3; 29% in the test with EPHA4; 11% in the test on EPHA5. For the same compound, the “%Inh” value with EPHA6 amounted to 32%; in the test on EPHA7 it was 7%; in the test with EPHA8, 10%; in the test on EPHB1, 9%; in the test with EPHB2, 2%; in the test with EPHB3 it was 12%. Moreover, the “%Inh” value in the test on EPHB4 is listed as 10%; in the test on EPHB6, 5%; in the test with ERBB2 it was 18%; in the test on ERBB3, 2%; with ERBB4 it was 0%; in the test on ERK1, 0%. Further, the “%Inh” value in the test on ERK2 is 11%; in the test on ERK3, 0%.

Regarding `CC(C)(C)c1ccc(-n2cnc3c(N)ncnc32)cc1` [SKF-97263], the “%Inh” value was determined as 0% in the test on EIF2AK1; 14% in the test on EPHA1; 23% in the test on EPHA2; 0% with EPHA3; 27% in the test on EPHA4; 0% with EPHA5. Moreover, the “%Inh” value in the test with EPHA6 is listed as 28%; in the test on EPHA7 it was 8%; in the test on EPHA8, 16%; with EPHB1, 3%; in the test on EPHB2, 17%; in the test with EPHB3, 31%. Further, the “%Inh” value in the test with EPHB4 is listed as 15%; in the test on EPHB6, 9%; in the test on ERBB2 it was 29%; in the test with ERBB3, 0%; in the test on ERBB4 it was 0%; with ERK1, 7%. Besides, the “%Inh” value in the test with ERK2 and in the test on ERK3 was 0% in each case.

Turning to `CN1c2ccc(-c3ccc(C(=O)NCCO)cc3)cc2-c2[nH]ncc2S1(=O)=O`, the “%Inh” value came out at 0% in the test with EIF2AK1; 11% in the test on EPHA1; 27% in the test on EPHA2; 14% in the test with EPHA3; 14% with EPHA4; 19% in the test with EPHA5. Further, the “%Inh” value amounted to 22% in the test with EPHA6; 3% in the test on EPHA7; 0% in the test with EPHA8; 7% in the test with EPHB1; 20% in the test with EPHB2; 18% in the test on EPHB3. Moreover, the “%Inh” value with EPHB4 turned out to be 23%; with EPHB6 it was 54%; with ERBB2, 8%; in the test on ERBB3, 0%; in the test with ERBB4, 10%; with ERK1 it was 10%. Besides, the “%Inh” value in the test with ERK2 is listed as 11%; in the test on ERK3, 5%.

Consider `Cn1ccc2ncnc(Nc3ccc(Oc4cccc(Cl)c4)c(Cl)c3)c21`, for which the “%Inh” value in the test with EIF2AK1 is 0%; in the test on EPHA1, 0%; in the test on EPHA2, 5%; with EPHA3 it was 13%; in the test with EPHA4, 0%; with EPHA5, 21%. In addition, the “%Inh” value in the test with EPHA6 was determined as 21%; in the test on EPHA7, 94.1%; with EPHA8, 86%; in the test on EPHB1, 15%; with EPHB2, 4%; with EPHB3, 0%. In addition, the “%Inh” value in the test on EPHB4 stood at 0%; with EPHB6 it was 4%; in the test on ERBB2, 100%; in the test on ERBB3, 17%; with ERBB4, 97%; with ERK1, 2%. Moreover, the “%Inh” value is 35% in the test on ERK2 and 6% in the test with ERK3.

On to `Fc1ccc(-c2ncn(CCCNCc3ccccc3)c2-c2ccncc2)cc1`, for which the “%Inh” value with EIF2AK1 is on record as 0%; with EPHA1, 4%; in the test on EPHA2, 10%; with EPHA3 it was 0%; in the test with EPHA4 it was 6%; in the test on EPHA5 it was 7%. Further, the “%Inh” value is 23% in the test on EPHA6; 0% in the test on EPHA7; 19% in the test on EPHA8; 15% in the test on EPHB1; 14% with EPHB2; 19% in the test on EPHB3. The “%Inh” value was 17% in the test on EPHB4; 36% in the test with EPHB6; 10% in the test with ERBB2; 23% in the test with ERBB3; 0% in the test on ERBB4; 5% in the test on ERK1. Besides, the figures for the “%Inh” value in the test on ERK2 and in the test on ERK3 were 14% and 0%, respectively.
